Columns and labels:
Assay in all cases: DAPPL (digital affinity profiling via proximity ligation, sequencing); 10 mM Tris-HCl pH 7.5, 50 mM NaCl, 1 mM DTT, 4% glycerol, room temperature, 30 min; GST-TFs on glutathione beads, 16-mer random dsDNA library, 0.1% formaldehyde crosslink after washing; high values mean tight binding
[1] = target: T1, FLI1 (Homo sapiens, UniProt Q01543 1-452); settings: protein: recombinant; tags: N-terminal GST; dsDNA, one strand shown
T1 sequence: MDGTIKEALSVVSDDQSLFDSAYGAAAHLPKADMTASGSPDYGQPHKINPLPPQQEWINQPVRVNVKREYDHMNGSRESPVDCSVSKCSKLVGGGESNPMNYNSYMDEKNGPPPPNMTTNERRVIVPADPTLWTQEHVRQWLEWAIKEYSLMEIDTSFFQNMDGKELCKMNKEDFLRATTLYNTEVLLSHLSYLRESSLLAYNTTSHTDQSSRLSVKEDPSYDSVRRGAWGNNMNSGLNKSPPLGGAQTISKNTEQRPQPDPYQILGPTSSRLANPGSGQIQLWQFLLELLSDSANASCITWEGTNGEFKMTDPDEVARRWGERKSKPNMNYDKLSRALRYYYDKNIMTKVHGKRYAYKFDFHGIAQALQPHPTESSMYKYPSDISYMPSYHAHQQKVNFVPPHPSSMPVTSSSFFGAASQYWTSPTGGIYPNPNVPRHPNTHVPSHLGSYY
Outline: (§1)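 Yeast served to express human transcription factors as GST fusions, which were then captured on glutathione beads and labelled with DNA barcodes. Pooled with a tag-only sample, they were incubated with 200 nmole of a 16-mer random double-stranded DNA library for 30 min at room temperature in Tris/NaCl/DTT/glycerol buffer, washed, crosslinked with 0.1% formaldehyde, ligated by proximity, amplified by PCR and sequenced. Dividing each hexamer's read frequency for a factor by its frequency for the tag-only sample gives the binding signal.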

[2] = target: T2, ELK1 (Homo sapiens, UniProt P19419 1-428); settings: protein: recombinant; tags: N-terminal GST; dsDNA, one strand shown
T2 sequence: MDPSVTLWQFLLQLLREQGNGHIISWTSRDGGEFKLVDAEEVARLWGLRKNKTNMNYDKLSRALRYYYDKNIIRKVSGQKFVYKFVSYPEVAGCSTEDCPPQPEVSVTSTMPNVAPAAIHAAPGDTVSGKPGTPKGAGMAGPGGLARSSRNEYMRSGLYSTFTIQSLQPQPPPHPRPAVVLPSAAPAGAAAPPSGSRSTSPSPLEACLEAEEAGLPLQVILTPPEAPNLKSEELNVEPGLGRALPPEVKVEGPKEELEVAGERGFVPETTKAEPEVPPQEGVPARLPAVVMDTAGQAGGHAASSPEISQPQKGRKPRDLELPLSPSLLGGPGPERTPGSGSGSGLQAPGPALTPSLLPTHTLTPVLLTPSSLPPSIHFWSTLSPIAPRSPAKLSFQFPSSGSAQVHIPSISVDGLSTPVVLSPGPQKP
Outline: as §1

[3] = target: T3, GABPA (Homo sapiens, UniProt Q06546 1-454); settings: protein: recombinant; tags: N-terminal GST; dsDNA, one strand shown
T3 sequence: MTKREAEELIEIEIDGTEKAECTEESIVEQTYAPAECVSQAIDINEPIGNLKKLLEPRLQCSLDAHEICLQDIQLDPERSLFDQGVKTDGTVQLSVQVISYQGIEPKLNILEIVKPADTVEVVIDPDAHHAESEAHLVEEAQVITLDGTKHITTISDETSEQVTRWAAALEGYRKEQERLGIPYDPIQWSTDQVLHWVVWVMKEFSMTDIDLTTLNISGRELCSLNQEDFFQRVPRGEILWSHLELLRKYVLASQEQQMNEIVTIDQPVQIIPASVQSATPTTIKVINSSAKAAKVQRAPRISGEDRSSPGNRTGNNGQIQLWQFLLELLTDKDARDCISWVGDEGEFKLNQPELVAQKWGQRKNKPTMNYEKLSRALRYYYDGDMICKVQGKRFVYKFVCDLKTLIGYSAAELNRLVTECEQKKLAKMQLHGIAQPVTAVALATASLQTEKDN
Outline: as §1

[4] = target: T4, ERG (Homo sapiens, UniProt P11308 1-479); settings: protein: recombinant; tags: N-terminal GST; dsDNA, one strand shown
T4 sequence: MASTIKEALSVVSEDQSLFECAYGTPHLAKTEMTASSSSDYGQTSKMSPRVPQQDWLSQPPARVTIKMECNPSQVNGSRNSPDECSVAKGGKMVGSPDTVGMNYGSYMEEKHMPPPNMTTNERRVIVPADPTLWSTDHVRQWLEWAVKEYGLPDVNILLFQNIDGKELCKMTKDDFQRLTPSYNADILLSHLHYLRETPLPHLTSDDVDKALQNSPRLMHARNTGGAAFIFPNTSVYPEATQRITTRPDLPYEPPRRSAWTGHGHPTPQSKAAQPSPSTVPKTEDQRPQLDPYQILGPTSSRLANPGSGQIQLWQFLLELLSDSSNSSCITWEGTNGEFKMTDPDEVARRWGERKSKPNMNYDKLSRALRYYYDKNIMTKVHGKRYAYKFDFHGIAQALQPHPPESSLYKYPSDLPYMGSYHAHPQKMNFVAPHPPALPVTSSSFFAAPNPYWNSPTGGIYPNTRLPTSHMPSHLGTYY
Outline: as §1

[5] = target: ELF1 (Homo sapiens, UniProt P32519 1-619); settings: protein: recombinant; tags: N-terminal GST; dsDNA, one strand shown
Chain of ELF1 (P32519 whole entry): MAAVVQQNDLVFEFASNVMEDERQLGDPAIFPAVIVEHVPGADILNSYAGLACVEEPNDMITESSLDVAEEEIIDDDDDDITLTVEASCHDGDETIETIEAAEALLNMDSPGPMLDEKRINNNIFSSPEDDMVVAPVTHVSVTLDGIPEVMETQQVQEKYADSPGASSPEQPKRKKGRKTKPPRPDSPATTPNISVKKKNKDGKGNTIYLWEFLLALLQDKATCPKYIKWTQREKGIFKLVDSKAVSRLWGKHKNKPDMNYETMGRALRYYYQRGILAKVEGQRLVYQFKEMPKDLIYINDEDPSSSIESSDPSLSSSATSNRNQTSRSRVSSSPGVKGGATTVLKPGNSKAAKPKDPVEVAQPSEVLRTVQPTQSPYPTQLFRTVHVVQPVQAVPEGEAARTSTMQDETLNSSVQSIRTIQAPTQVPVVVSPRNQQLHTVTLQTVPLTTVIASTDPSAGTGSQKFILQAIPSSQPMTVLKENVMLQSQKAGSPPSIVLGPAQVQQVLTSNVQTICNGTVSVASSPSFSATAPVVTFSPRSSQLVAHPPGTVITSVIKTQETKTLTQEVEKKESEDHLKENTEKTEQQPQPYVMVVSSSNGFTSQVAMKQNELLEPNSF
Outline: as §1

[6] = target: T5, EHF (Homo sapiens, UniProt Q9NZC4 1-300); settings: protein: recombinant; tags: N-terminal GST; dsDNA, one strand shown
T5 sequence: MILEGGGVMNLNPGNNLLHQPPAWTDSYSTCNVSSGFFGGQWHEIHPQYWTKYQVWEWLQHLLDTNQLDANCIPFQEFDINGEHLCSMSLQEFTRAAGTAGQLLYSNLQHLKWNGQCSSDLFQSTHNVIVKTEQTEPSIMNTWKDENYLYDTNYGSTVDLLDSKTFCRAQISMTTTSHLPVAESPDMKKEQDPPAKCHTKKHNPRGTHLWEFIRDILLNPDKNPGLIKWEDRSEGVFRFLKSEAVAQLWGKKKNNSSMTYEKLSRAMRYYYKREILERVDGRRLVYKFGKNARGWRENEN
Outline: as §1

[7] = target: SPI1 (Homo sapiens, UniProt P17947 1-270); settings: protein: recombinant; tags: N-terminal GST; dsDNA, one strand shown
Outline: as §1

[8] = target: SPIB (Homo sapiens, UniProt Q01892 1-262); settings: protein: recombinant; tags: N-terminal GST; dsDNA, one strand shown
Chain of SPIB (Q01892 whole entry): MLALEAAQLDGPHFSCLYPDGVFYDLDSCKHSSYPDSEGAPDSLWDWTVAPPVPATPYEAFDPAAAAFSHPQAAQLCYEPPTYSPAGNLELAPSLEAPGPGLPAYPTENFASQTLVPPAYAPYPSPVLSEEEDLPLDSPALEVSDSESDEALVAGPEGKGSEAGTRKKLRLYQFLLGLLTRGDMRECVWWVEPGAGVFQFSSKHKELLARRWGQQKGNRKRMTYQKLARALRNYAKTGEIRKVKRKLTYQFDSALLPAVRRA
Outline: as §1

[9] = target: T6, ELK3 (Homo sapiens, UniProt P41970 1-407); settings: protein: recombinant; tags: N-terminal GST; dsDNA, one strand shown
T6 sequence: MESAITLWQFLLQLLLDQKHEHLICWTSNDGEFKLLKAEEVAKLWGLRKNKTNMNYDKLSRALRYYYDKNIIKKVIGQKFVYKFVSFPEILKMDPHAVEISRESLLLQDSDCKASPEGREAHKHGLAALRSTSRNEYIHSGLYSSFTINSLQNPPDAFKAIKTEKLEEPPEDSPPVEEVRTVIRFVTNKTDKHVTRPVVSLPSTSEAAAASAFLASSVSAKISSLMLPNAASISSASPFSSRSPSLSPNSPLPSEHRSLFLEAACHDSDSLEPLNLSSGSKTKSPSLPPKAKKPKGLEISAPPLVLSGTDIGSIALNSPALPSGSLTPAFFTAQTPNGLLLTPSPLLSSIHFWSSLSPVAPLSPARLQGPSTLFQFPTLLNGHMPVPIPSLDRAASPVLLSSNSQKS
Outline: as §1

[10] = target: T7, FEV (Homo sapiens, UniProt Q99581 1-238); settings: protein: recombinant; tags: N-terminal GST; dsDNA, one strand shown
T7 sequence: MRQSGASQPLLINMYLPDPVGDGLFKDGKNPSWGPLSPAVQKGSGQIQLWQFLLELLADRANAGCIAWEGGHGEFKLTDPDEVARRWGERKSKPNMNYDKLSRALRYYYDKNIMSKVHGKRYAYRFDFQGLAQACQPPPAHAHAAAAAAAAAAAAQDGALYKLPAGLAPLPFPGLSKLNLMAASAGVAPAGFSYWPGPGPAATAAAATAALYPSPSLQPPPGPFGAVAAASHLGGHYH
Outline: as §1

[11] = target: ETV5 (Homo sapiens, UniProt P41161 1-510); settings: protein: recombinant; tags: N-terminal GST; dsDNA, one strand shown
Chain of ETV5 (P41161 whole entry): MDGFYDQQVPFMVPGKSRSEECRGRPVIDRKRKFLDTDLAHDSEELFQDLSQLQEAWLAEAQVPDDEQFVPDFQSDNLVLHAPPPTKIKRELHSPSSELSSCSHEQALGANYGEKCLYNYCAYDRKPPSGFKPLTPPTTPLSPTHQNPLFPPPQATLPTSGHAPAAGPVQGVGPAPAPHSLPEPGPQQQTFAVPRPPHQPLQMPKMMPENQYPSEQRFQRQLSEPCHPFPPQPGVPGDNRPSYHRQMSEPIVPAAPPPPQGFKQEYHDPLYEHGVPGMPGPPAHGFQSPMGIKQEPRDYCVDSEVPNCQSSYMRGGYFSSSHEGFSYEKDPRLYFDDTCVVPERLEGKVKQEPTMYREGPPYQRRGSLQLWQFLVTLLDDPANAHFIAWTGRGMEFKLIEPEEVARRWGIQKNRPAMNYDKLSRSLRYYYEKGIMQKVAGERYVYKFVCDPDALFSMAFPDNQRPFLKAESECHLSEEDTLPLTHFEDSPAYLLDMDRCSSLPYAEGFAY
Outline: as §1

[12] = target: HSF1 (Homo sapiens, UniProt Q00613 1-529); settings: protein: recombinant; tags: N-terminal GST; chain copies: 3; dsDNA, one strand shown
Chain of HSF1 (Q00613 whole entry): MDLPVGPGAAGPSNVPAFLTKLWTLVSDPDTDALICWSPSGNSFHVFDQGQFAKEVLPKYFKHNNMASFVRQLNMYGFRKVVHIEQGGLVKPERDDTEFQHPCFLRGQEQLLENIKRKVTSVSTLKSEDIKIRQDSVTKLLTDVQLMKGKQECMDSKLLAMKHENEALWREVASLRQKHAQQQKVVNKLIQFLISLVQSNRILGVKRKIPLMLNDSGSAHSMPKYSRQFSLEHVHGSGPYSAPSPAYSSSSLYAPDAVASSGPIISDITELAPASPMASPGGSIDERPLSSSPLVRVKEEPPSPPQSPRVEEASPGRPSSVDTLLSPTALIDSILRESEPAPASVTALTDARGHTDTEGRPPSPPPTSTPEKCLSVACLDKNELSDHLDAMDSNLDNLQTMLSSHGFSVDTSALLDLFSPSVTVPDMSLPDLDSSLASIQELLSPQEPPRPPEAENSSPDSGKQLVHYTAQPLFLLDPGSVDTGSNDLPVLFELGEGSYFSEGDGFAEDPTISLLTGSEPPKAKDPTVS
Outline: as §1

[13] = target: T8, SPIC (Homo sapiens, UniProt Q8N5J4 1-248); settings: protein: recombinant; tags: N-terminal GST; dsDNA, one strand shown
T8 sequence: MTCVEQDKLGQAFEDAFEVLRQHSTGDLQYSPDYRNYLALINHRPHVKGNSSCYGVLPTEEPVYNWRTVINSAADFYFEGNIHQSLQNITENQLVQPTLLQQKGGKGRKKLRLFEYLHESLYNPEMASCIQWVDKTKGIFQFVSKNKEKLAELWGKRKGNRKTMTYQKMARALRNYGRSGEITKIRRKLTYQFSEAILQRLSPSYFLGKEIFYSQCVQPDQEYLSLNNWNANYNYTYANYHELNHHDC
Outline: as §1

[14] = target: ELF4 (Homo sapiens, UniProt Q99607 1-663); settings: protein: recombinant; tags: N-terminal GST; dsDNA, one strand shown
Chain of ELF4 (Q99607 whole entry): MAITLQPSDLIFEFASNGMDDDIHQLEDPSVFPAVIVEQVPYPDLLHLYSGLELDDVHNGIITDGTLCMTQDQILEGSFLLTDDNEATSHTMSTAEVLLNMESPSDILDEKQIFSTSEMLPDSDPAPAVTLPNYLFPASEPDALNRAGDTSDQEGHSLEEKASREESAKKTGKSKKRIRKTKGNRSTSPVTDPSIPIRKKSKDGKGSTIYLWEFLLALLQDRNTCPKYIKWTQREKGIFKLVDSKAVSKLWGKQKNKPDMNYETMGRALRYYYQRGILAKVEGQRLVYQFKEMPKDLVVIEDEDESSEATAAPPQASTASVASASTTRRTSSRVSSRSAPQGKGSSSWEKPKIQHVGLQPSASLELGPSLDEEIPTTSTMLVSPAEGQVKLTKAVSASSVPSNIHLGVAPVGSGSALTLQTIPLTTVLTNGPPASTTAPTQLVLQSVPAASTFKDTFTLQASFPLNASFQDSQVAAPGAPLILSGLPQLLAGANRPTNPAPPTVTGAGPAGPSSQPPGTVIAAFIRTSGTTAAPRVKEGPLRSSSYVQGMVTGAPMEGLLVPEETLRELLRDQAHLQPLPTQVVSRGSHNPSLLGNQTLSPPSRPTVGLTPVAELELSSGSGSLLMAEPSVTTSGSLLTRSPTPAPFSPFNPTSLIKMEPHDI
Outline: as §1

[15] = target: T9, ELK4 (Homo sapiens, UniProt P28324-2 1-405); settings: protein: recombinant; tags: N-terminal GST; dsDNA, one strand shown
T9 sequence: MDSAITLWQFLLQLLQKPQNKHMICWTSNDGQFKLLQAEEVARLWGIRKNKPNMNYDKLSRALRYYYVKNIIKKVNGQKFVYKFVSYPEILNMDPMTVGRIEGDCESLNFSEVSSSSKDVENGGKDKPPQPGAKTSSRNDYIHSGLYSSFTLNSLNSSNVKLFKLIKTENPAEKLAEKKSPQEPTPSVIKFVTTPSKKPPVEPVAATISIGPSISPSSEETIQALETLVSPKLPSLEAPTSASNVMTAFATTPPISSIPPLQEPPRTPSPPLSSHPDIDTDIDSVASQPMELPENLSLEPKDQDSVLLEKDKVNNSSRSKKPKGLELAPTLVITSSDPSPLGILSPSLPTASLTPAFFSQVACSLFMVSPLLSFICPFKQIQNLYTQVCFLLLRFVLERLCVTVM
Outline: as §1

[16] = target: T10, ETV2 (Homo sapiens, UniProt O00321 1-342); settings: protein: recombinant; tags: N-terminal GST; dsDNA, one strand shown
T10 sequence: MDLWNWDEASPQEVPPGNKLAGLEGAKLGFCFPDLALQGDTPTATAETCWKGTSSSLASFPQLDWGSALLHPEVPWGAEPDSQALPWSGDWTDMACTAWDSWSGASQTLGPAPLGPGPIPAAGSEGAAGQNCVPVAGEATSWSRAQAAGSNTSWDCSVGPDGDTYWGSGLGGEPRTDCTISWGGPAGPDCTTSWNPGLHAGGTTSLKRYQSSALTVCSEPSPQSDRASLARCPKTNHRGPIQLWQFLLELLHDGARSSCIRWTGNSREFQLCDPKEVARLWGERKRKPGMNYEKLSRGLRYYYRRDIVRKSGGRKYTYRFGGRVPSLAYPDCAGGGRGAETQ
Outline: as §1

[17] = target: T11, ELF3 (Homo sapiens, UniProt P78545 1-371); settings: protein: recombinant; tags: N-terminal GST; dsDNA, one strand shown
T11 sequence: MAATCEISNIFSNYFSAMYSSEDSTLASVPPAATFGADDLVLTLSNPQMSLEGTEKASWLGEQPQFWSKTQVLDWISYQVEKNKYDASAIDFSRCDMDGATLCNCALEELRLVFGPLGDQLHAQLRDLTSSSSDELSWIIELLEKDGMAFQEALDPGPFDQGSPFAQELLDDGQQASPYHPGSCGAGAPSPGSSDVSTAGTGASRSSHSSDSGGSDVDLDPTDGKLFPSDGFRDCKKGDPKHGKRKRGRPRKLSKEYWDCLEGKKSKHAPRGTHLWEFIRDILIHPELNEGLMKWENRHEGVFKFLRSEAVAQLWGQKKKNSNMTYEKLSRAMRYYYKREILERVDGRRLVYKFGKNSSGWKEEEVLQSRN
Outline: as §1

[18] = target: CRX (Homo sapiens, UniProt O43186 1-299); settings: protein: recombinant; tags: N-terminal GST; dsDNA, one strand shown
Chain of CRX (O43186 whole entry): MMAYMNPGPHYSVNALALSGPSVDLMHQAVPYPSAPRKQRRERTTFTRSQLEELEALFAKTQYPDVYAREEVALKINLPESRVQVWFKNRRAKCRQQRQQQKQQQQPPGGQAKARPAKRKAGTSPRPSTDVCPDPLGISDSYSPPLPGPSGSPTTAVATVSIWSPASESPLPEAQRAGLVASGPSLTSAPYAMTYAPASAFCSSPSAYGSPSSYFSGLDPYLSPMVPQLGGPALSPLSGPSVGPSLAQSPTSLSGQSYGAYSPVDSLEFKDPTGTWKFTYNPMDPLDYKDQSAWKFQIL
Outline: as §1

[19] = target: ETV1 (Homo sapiens, UniProt P50549 1-477); settings: protein: recombinant; tags: N-terminal GST; dsDNA, one strand shown
Chain of ETV1 (P50549 whole entry): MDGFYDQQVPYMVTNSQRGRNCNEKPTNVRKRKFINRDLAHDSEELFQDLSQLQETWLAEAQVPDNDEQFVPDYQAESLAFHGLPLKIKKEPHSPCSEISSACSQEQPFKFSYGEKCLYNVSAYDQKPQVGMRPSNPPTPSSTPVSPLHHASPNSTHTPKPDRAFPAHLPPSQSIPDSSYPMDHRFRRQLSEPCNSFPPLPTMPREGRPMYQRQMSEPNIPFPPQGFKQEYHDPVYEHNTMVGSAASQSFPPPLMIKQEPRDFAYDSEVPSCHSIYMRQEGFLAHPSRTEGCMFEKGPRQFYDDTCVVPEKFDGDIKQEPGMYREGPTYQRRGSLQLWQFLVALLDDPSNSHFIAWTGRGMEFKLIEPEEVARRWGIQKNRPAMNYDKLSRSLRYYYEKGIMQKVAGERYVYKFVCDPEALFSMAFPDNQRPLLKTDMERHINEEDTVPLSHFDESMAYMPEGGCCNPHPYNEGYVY
Outline: as §1

## CCTGAT
[1]
  binding signal: 1.27 fold enrichment (6-mer frequency, TF over GST control)
[2]
  binding signal: 1.56 fold enrichment (6-mer frequency, TF over GST control)
[3]
  binding signal: 1.5 fold enrichment (6-mer frequency, TF over GST control)
[4]
  binding signal: 1.42 fold enrichment (6-mer frequency, TF over GST control)
[5]
  binding signal: 1.38 fold enrichment (6-mer frequency, TF over GST control)
[6]
  binding signal: 1.45 fold enrichment (6-mer frequency, TF over GST control)
[7]
  binding signal: 1.5 fold enrichment (6-mer frequency, TF over GST control)
[8]
  binding signal: 1.6 fold enrichment (6-mer frequency, TF over GST control)
[9]
  binding signal: 1.45 fold enrichment (6-mer frequency, TF over GST control)
[10]
  binding signal: 1.32 fold enrichment (6-mer frequency, TF over GST control)
[11]
  binding signal: 1.49 fold enrichment (6-mer frequency, TF over GST control)
[12]
  binding signal: 1.32 fold enrichment (6-mer frequency, TF over GST control)
[13]
  binding signal: 1.42 fold enrichment (6-mer frequency, TF over GST control)
[14]
  binding signal: 1.59 fold enrichment (6-mer frequency, TF over GST control)
[15]
  binding signal: 1.5 fold enrichment (6-mer frequency, TF over GST control)
[16]
  binding signal: 1.55 fold enrichment (6-mer frequency, TF over GST control)
[17]
  binding signal: 1.34 fold enrichment (6-mer frequency, TF over GST control)
[18]
  binding signal: 1.44 fold enrichment (6-mer frequency, TF over GST control)
[19]
  binding signal: 1.46 fold enrichment (6-mer frequency, TF over GST control)

From PMC7862700, “An all-to-all approach to the identification of sequence-specific readers for epigenetic DNA modifications on cytosine”
